BAZ2B inh – qHTS Assay for Inhibitors of BAZ2B. Potency, µM (titrated, usually from 114 µM), actives largely listed as inhibitors. Bromodomain adjacent to zinc finger domain protein 2B (Homo sapiens), Q9UIF8. AlphaScreen BAZ2B-H3K14Ac peptide displacement. 360,000 compounds, 4.4% hits; note: nearly all actives have a fitted effect of over 60% in size
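BAZ2B 50 nM plus b-H3(5-23)K14Ac 50 nM, PBS pH 7.4/0.01% Tween-20, 30 min RT; compound added (max 110 uM), 30 min RT; streptavidin donor/Ni-chelate acceptor beads 10 ug/mL final, 20 min dark; AlphaScreen read.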
Sfp PPTase inh – qHTS Assay for Inhibitors of Bacillus subtilis Sfp phosphopantetheinyl transferase (PPTase); AID 1490, 2009; 310,000 compounds, 3.5% hits; 4'-phosphopantetheinyl transferase ffp (Bacillus subtilis), Q9F4F7; Potency, µM, actives largely listed as inhibitors; Biochemical Sfp PPTase activity, qHTS;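 note: the enzyme is Sfp with the accession as filed and its product quenches rhodamine fluorescence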
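Step 1, compound plus 15 nM Sfp-PPTase, 15 min, room temperature. Step 2, add rhodamine-CoA (5 uM) and BHQ-2-YbbR (12.5 uM). Step 3, read 525/598 nm fluorescence at 0 and 30 min.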
JMJD2A Tudor – qHTS Assay for Inhibitors of JMJD2A-Tudor Domain; Lysine-specific demethylase 4A (Homo sapiens), O75164; AlphaScreen JMJD2A-Tudor / H3K4me3 peptide binding; Potency, µM (highest dose often 114 µM), hits mostly inhibitors; AID 504339, 2011; 390,000 compounds, 4.4% hits; note: nearly all actives have a fitted effect of over 50% in size
HP1b chromo inh – HTS for Inhibitors of HP1-beta Chromodomain Interactions with Methylated Histone Tails | Chromobox protein homolog 1 (Homo sapiens), P83916 | AlphaScreen HP1-beta / biotin-H3K9me3 peptide binding | Potency, µM (titrated, usually from 114 µM), usual class: inhibitors | 390,000 compounds, 0.56% hits | AID 540317, 2011; note: nearly all actives have a fitted effect of over 70% in size
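HP1-beta protein (50 nM final) preincubated 30 min at room temperature with biotinylated H3(1-18)K9me3 peptide (50 nM) in PBS pH 7.4, 0.01% Tween-20, then compound added for 30 min. AlphaScreen streptavidin donor/nickel chelate acceptor beads (10 ug/mL final), 30 min dark, luminescence read.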
L3MBTL1 block – qHTS Assay for the Inhibitors of L3MBTL1 | Potency, µM (highest dose often 57.1 µM), actives largely listed as inhibitors | 230,000 compounds, 0.66% hits | AlphaScreen L3MBTL1–H3K9me1 peptide binding; note: nearly all actives have a fitted effect of over 60% in size
Target sequence (Q9Y468 whole entry, looked up): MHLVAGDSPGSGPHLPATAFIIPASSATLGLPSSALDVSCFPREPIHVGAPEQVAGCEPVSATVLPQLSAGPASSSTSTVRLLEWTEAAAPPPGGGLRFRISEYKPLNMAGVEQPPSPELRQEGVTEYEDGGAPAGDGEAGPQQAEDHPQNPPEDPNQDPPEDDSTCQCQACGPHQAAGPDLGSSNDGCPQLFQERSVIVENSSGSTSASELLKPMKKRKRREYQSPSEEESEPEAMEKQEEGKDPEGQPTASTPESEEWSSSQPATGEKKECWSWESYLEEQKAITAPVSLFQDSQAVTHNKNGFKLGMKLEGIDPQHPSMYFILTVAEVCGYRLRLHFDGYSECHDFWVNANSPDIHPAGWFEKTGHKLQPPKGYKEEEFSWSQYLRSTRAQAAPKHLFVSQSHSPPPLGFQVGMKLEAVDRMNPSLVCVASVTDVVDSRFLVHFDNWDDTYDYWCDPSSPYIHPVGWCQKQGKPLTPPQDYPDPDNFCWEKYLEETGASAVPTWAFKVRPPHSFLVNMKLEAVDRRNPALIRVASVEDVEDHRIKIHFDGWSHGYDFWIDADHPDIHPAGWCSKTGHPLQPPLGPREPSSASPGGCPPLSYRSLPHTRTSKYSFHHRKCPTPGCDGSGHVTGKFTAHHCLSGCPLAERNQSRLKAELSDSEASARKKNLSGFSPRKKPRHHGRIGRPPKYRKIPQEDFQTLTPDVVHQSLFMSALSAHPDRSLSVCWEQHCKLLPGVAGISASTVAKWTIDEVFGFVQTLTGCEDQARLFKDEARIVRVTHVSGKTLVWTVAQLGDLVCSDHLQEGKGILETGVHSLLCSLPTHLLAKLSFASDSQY
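AlphaScreen proximity signal between nickel-chelate acceptor and streptavidin donor beads (final 10 ug/mL) reports binding of 50 nM L3MBTL1 to 75 nM biotin-H3 K9me1 peptide; complex incubated with compounds 30 min at room temperature; cefsulodin titration as control.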
G9a inh – qHTS Assay for Inhibitors of Histone Lysine Methyltransferase G9a; G9a H3K9 monomethylation, AlphaScreen, 2 h; Potency, µM (doses to about 102 µM), most hits filed as inhibitors; 350,000 compounds, 8.8% hits; note: nearly all actives have a fitted effect of over 75% in size
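Chemiluminescent proximity detection of H3K9 monomethylation, read after 10 min bead incubation in the dark. Reaction: 20 nM G9a, 500 nM biotin-H3K9 peptide, 20 uM SAM cofactor, 2 h, room temperature, following 15 min enzyme-compound preincubation.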
A number is an active result; 0 = inactive; ? = inconclusive; - = not tested or not shown; ! = a repeat was not active; [ ] = remark or other dose. Shown are actives, neighbours in structure and some others; about 12% of the full set was active somewhere. Calls come from the whole dose curve; as a rule, active = well fitted curve in the direction sought with a large enough effect; inconclusive = small, poorly fitted or top-dose-only effect, or another doubt; inactive = no such curve, though single readings can be large; an effect the other way counts as inactive or inconclusive.

SMILES	BAZ2B inh	Sfp PPTase inh	JMJD2A Tudor	HP1b chromo inh	L3MBTL1 block	G9a inh
CC/C=C\C/C=C\C/C=C\C/C=C\C/C=C\CCCC(=O)NCCO	-	0	-	-	-	-
CC1OC1P(=O)(O)O (configuration not stated)	-	0	-	-	-	25µM!
CCOc1ccc(N2C(=O)CC(=O)NC2=O)cc1	0	0	0	0	0[2.29 µM]	0[0.501 µM]
COc1cc2[nH]c(=O)n(-c3ccccc3)c(=O)c2cc1OC	0	0	0	0	-	0
Clc1ccc2sc(C3CCNCC3)nc2c1	0	0	0	0	-	44.7µM
C[C@H]1OC[C@@H](C[N+](C)(C)C)O1	0	0	?	0	0	1.6µM
COC(=O)N1CCN(C(=O)Cc2ccc(Cl)c(Cl)c2)C(CN2CCCC2)C1 (configuration not stated)	0	0	-	-	-	35µM!
C=C(C)CSc1nnc([C@@H](N)Cc2c[nH]c3ccccc23)o1	0	0	0	0	0	-
CCOc1cc2[nH]c(=O)n(CCCC(=O)N3CCN(c4cccc(Cl)c4)CC3)c(=O)c2cc1OCC	0	-	?	0	-	0
O=C(NC1CCCCC1)Oc1cc2oc(=O)sc2cc1Cl	0	3.55µM	0	0	-	39.8µM
CN(C)c1ccc(/C=C2/C(=O)NC(=O)N(Cc3ccco3)C2=O)cc1	0	0	0	0	?	?
CC(C)C[C@H](NC(=O)[C@H](Cc1ccccc1)NC(=O)CNC(=O)[C@H](CO)NC(=O)[C@@H](N)Cc1ccc(O)cc1)C(=O)N[C@H](C(=O)O)[C@H](C)O	-	0	-	-	-	0
COC(=O)C(O)(c1c[nH]c2ccccc12)C(F)(F)F (configuration not stated)	0	0	0	0	0	0
CN[C@@H]1C[C@@]2(C)O[C@@H]([C@@H]1OC)n1c3ccccc3c3c4c(c5c6ccccc6n2c5c31)C(=O)NC4	-	0	-	-	-	0
CCOc1cccc(N2C(=O)/C(=C/c3ccco3)C(=O)NC2=S)c1	32µM	35µM	22µM	20µM	0	14µM
N[C@@H](CCl)C(=O)O	-	-	?	0	-	21µM
Cn1cc(/C=C(\C(=O)O)C(C(=O)O)=C2CCCCC2)c2ccccc21	?	0	?	0	0	32µM
Cn1c(SCC(=O)N2CCOCC2)nnc1-c1cccc(NC(=O)c2ccccc2)c1	-	0	89µM	0	0	10µM
COC(=O)C1=C(c2ccc(F)cc2OCc2ccccc2)C[C@@H]2CC[C@H]1N2C(=O)NCc1ccc(N(C)C)cc1	10µM	-	22µM	?	?	0[2.33 µM]
CC(C)(C)NC(=S)/N=C(\N)N[N+](=O)[O-]	?	?	0	0	0	22.4µM
S=c1nc(-c2ccccc2)n(-c2ccccc2)[nH]1	0	0	3.5µM	0	-	2.8µM
COc1ccc(-n2c(-c3ccccc3[N+](=O)[O-])nc3ccccc3c2=O)cc1	?	0	?	0	-	0
C[N+]1(C)[C@@H]2CC(OC(=O)[C@@H](CO)c3ccccc3)C[C@@H]1[C@H]1O[C@H]12 (some centres not stated)	-	0	-	-	-	0
COc1ccc(C=C2C(=O)NC(=S)NC2=O)cc1OC	-	-	22µM	?	-	-
CCc1ccc(NC(=O)c2ccc(F)c(S(=O)(=O)N3CCC4(CC3)OCCO4)c2)cc1	0	-	0	0	-	0
SMILES	BAZ2B inh	Sfp PPTase inh	JMJD2A Tudor	HP1b chromo inh	L3MBTL1 block	G9a inh
c1csc(CN2CC[C@@]3(CCCNC3)C2)n1	-	0	-	-	-	0[12.7 µM]
Cc1ccc(S(=O)(=O)NP(=O)(Oc2ccccc2)Oc2ccccc2)cc1	0	0	?	0	-	56.2µM
O=C(c1ccccc1Cl)N1CCC(c2nc3ccccc3s2)CC1	0	-	0	0	-	0
CN1CCC2(CC1)C(C#N)=C(N)NC(S)=C2C#N	?	0	4µM	0	0	6.3µM
O=C1NC(=S)N(Cc2ccco2)C(=O)/C1=C\c1cccs1	-	20µM	-	-	-	3.2µM
COc1cc2c(cc1O)C[C@H]1NCCc3cc4c(c-2c31)OCO4	22.4µM	0	22.4µM	0	35.5µM	?
COc1ccccc1NS(=O)(=O)c1cc(NC(=O)c2ccc(Cl)nc2)ccc1N1CCCC1	-	-	56.2µM	?	0	-
CC(C)[C@]1(O)[C@@H](OC(=O)c2ccc[nH]2)[C@@]2(O)[C@@]3(C)C[C@]4(O)O[C@@]5([C@H](O)[C@@H](C)CC[C@]35O)[C@@]2(O)C41C	-	0	0	0	-	0
COc1ccc(N2C(=O)NC(=O)/C(=C\c3cn(C)c4ccccc34)C2=O)cc1	0	0	0	0	-	0[0.501 µM]
CN1C(=O)C(=Cc2ccccc2OCc2ccc(C(=O)O)cc2)C(=O)N(C)C1=O	0	0	0	0	0	?
COc1ccc(C[C@H]2c3cc(OC)c(OC)cc3CCN2C)cc1OC	-	0	-	-	-	0[21.5 µM]
Cn1cccc1-c1cccnc1	-	0	-	-	-	0
CCOc1ccc(CC2C(=O)NC(=O)N(c3ccc(CC)cc3)C2=O)cc1 (configuration not stated)	0	56.2µM	0	0	-	?
O=C(NC(=S)N1C[C@H]2C[C@H](C1)c1cccc(=O)n1C2)c1ccc(Cl)cc1Cl	0	0	0	0	0	39.8µM
CCOc1ccc(N2C(=O)NC(=O)/C(=C\c3cc(OC)c(OC)cc3[N+](=O)[O-])C2=O)cc1	?	45µM	?	0	0	18µM
O=C1NC(=O)N(Cc2ccc(F)cc2)C(=O)/C1=C\c1ccc(N2CCCC2)cc1	?	?	?	0	0	45µM
CCCC(C)c1nnc(NC(=O)CCS(=O)(=O)c2ccccc2)s1 (configuration not stated)	?	18µM	50µM	?	-	4µM
CCC1(CC)CCNC1=O	-	0	-	-	-	-
CN1C(=O)C(=Cc2ccccc2OCCOc2ccc([N+](=O)[O-])cc2)C(=O)N(C)C1=O	50µM	71µM	?	0	-	10µM
CC#C[C@]1(O)CC[C@H]2C3C=C(C)C4=CC(=O)C=C[C@]4(C)[C@H]3[C@@H](O)C[C@@]21C (some centres not stated)	-	0	-	-	-	-
CN1CCN(Cc2ccc(N)cc2)CC1	0	0	0	0	0	0[0.501 µM]
Cc1nc(N)sc1CCN	-	0	-	-	-	0
CCCN1CCCC(c2cccc(O)c2)C1 (configuration not stated)	-	-	-	-	-	0[12.7 µM]
C/C(O)=C1\C(=O)[C@@H]2[C@H]3c4c[nH]c5cccc(c45)C[C@H]3C(C)(C)N2C1=O	-	56.2µM	-	-	-	25.1µM!
NCC1O[C@@H](O[C@H]2C(O)C(O[C@@H]3C(O[C@H]4OC(CO)C(O)C(O)C4N)C(N)CC(N)[C@H]3O)O[C@@H]2CO)C(N)C(O)C1O (some centres not stated)	-	0	-	-	-	0[2.33 µM]
CCCCC(C#N)(Cn1cncn1)c1ccc(Cl)cc1 (configuration not stated)	-	0	-	-	-	-

Bioassay records: PubChem, National Center for Advancing Translational Sciences (NCATS)
